Assay outcomes deposited in PubChem by The Scripps Research Institute Molecular Screening Center.
Only some compounds are listed: those with a hit (about 1.8% of all), similar ones and a draw of the others.
Fam108B inh – blocks mouse Fam108B hydrolase in RBBP9 counter-screen; recombinant Fam108B, FP-Rh probe fluorescence polarization; inhibition, % at 9.51 µM; 300,000 compounds, 0.33% hits; AID 1947;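 active means inhibition above the screen mean inhibition plus 3 SD, computed separately per campaign, cut at about 18% in these data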;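 further: inhibitors lower polarization as less probe binds the enzyme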
GSTO1 counter – blocks human GSTO1 in RBBP9 counter-screen | P78417 | inhibition, % at 5.96 µM | 300,000 compounds, 1.1% hits | recombinant GSTO1, activity-based probe fluorescence polarization;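 active means inhibition above the campaign mean inhibition plus 3 SD, cut at about 35% in these data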;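 further: 0% = GSTO1-1 with DMSO and 100% = wells lacking GSTO1-1 enzyme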
Target sequence (P78417 whole entry, looked up): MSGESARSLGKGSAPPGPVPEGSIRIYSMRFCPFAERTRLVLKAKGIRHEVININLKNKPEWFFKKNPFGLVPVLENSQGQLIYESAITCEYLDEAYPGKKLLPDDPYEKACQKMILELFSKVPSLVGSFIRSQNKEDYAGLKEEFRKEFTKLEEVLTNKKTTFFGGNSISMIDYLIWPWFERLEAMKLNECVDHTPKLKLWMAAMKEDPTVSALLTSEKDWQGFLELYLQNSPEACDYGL
LYPLA2 inh – counter-screen for PME1 inhibitors: inhibitors of human LYPLA2; O95372; recombinant LYPLA2, FP-Rh probe fluorescence polarization; inhibition, % at 5.9 µM; 320,000 compounds, 0.38% hits;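 active means inhibition above the screen-wide mean plus 3 SD, limit set per campaign, cut at about 26% in these data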;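 further: 0% = LYPLA2 with DMSO and 100% = wells lacking LYPLA2 enzyme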
Target sequence (O95372 whole entry, looked up): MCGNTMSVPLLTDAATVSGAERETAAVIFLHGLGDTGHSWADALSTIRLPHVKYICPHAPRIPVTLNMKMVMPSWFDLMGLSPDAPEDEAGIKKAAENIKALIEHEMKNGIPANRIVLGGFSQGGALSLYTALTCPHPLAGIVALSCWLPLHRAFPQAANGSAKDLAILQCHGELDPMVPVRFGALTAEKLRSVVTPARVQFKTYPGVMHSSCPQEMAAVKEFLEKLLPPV
PAD4 FP inh – blocks human protein arginine deiminase 4; Q9UM07; recombinant PAD4, RCA probe fluorescence polarization; inhibition, % at 6.36 µM; 330,000 compounds, 0.41% hits; AID 485272;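 active means percent inhibition above a cutoff equal to the mean of all tested compounds plus 3 SD, cut at about 15% in these data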;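 further: 0% = PAD4 with RCA probe and DMSO and 100% = probe without PAD4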
PME-1 inh – blocks human protein phosphatase methylesterase 1; Q9Y570; recombinant PME-1, FP-Rh probe fluorescence polarization; inhibition, % at 5.9 µM; 320,000 compounds, 0.53% hits; AID 2130;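 active means inhibition above the campaign mean of all compounds plus 3 SD, cut at about 26% in these data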;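 further: competitive labeling of PME-1 active site by serine hydrolase directed probe; 0% = PME-1 with DMSO and 100% = wells lacking PME-1 enzyme; inhibitors block probe labeling so polarization falls and inhibition rises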
LYPLA1 inh – blocks human lysophospholipase 1, a PME1 counter-screen; recombinant LYPLA1, FP-Rh probe fluorescence polarization; AID 2174; 320,000 compounds, 0.16% hits; inhibition, % at 5.9 µM; O75608;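 active means inhibition above the mean of all tested compounds plus 3 SD, set per campaign, cut at about 14% in these data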;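 further: inhibitors block serine hydrolase probe labeling of LYPLA1 so polarization falls; 0% = enzyme with DMSO and 100% = wells lacking LYPLA1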
Target sequence (O75608 whole entry, looked up): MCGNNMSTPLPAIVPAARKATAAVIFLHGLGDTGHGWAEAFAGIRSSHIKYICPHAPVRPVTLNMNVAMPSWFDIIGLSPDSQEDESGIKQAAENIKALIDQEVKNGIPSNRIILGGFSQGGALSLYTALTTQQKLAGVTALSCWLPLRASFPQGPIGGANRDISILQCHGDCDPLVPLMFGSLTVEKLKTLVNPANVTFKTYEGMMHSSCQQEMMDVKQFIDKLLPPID
LYPLA2 confirm – counter-screen for PME1 inhibitors: confirmation of human LYPLA2 inhibitors. recombinant LYPLA2, FP-Rh probe fluorescence polarization. shares compounds with LYPLA2 inh. inhibition, % at 5.9 µM. 1,100 compounds, 72% hits. AID 2232;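 active means mean inhibition across replicates above the hit cutoff set in the primary screen, cut at about 26% in these data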;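 further: blocked labeling of the enzyme by serine hydrolase FP-Rh probe lowers polarization; 0% = enzyme with DMSO and 100% = wells lacking LYPLA2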
LYPLA2 gel ABPP – LYPLA2 (human) inhibition, late stage results; shares compounds with LYPLA2 inh; rhLYPLA2 in mouse brain proteome, gel ABPP FP-Rh; inhibition, % at 20 µM; 150 compounds, 30% hits;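 active means inhibition of LYPLA2 enzyme probe labeling above about 50%, limit read from the data; inactive means inhibition below that limit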;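 further: loss of FP-Rh probe labeling of the LYPLA2 gel band measured as band density; 0% = DMSO only control band and 100% = blank gel background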
Active calls of the source: *.

Screening O=C1CCCC(=O)N1c1ccc(F)cc1 returned Fam108B inh 0.9, GSTO1 counter 0.3, LYPLA2 inh 4.6, PAD4 FP inh -2.6, PME-1 inh -7.0 and LYPLA1 inh -2.2.
`O=C(OCCN=C1NS(=O)(=O)c2ccccc21)c1ccccc1F` gave Fam108B inh -2.6, GSTO1 counter -6.0, LYPLA2 inh 0.2, PAD4 FP inh -7.7, PME-1 inh 1.1 and LYPLA1 inh -0.7.
Cc1ccc(-c2ccc3c(c2)S(=O)(=O)c2ccccc2C3=O)cc1 was read as Fam108B inh 1.8, GSTO1 counter -7.0, LYPLA2 inh -2.6, PAD4 FP inh 3.2, PME-1 inh -1.2 and LYPLA1 inh -4.4.
O=C(COc1ccc(S(=O)(=O)NCc2ccccc2)cc1Cl)NCc1ccncc1 was read as Fam108B inh 1.2, GSTO1 counter 5.4, LYPLA2 inh 40.6*, PAD4 FP inh -2.3, PME-1 inh 9.5, LYPLA1 inh -2.0 and LYPLA2 confirm 46.0*.
For COc1ccccc1NC(=O)Cn1cnc2sc(C(=O)NCc3ccco3)c(C)c2c1=O the results were Fam108B inh -1.1, GSTO1 counter -3.5, LYPLA2 inh 64.2*, PAD4 FP inh 0.4, PME-1 inh -2.2, LYPLA1 inh 0.5, LYPLA2 confirm 57.5* and LYPLA2 gel ABPP 49.0.
Screening O=C(Cn1cnc2ccccc2c1=O)c1ccc2ccccc2c1 returned Fam108B inh 2.0, GSTO1 counter -1.0, LYPLA2 inh 27.1*, PAD4 FP inh -1.7, PME-1 inh -1.8, LYPLA1 inh -0.6 and LYPLA2 confirm 25.4.
For NC(=O)CC(NC(=O)c1ccc(Br)cc1)c1ccc(N2CCN(c3ccccc3)CC2)c([N+](=O)[O-])c1 (stereo unspecified) the results were Fam108B inh -1.6, GSTO1 counter 2.5, LYPLA2 inh 26.2*, PAD4 FP inh 4.7, PME-1 inh -0.6, LYPLA1 inh -3.8 and LYPLA2 confirm 28.4*.
O=[N+]([O-])c1ccc(CN2CCOCCOCCN(Cc3ccc([N+](=O)[O-])cc3)CCOCC2)cc1 was read as Fam108B inh 1.4, GSTO1 counter -1.9, LYPLA2 inh 37.2*, PAD4 FP inh -0.9, PME-1 inh 0.9, LYPLA1 inh 1.4 and LYPLA2 confirm 21.6.
`CCOC(=O)N/N=C/c1cc(OC)c(O)c(OC)c1` gave Fam108B inh 3.5, GSTO1 counter 1.6, LYPLA2 inh -2.5, PAD4 FP inh 2.7, PME-1 inh -0.5 and LYPLA1 inh -4.1.
COc1ccc(N2CCN(C(=O)CNS(=O)(=O)c3ccc(Br)s3)CC2)cc1 was read as Fam108B inh -1.8, GSTO1 counter -2.8, LYPLA2 inh 27.0*, PAD4 FP inh 0.7, PME-1 inh -2.9, LYPLA1 inh 9.8 and LYPLA2 confirm 33.5*.
`COc1cccc(C(=O)Nc2cc(C)c3c(=O)oc4ccccc4c3n2)c1` gave Fam108B inh -14.8, GSTO1 counter 4.2, LYPLA2 inh -8.1, PAD4 FP inh 0.1, PME-1 inh -13.6 and LYPLA1 inh -6.2.
O=C(Nc1ccc(N2CCN(C(=O)c3cccs3)CC2)cc1)c1ccccc1Cl was read as Fam108B inh 0.4, GSTO1 counter -5.5, LYPLA2 inh 41.0*, PAD4 FP inh -0.6, PME-1 inh 1.8, LYPLA1 inh 2.0 and LYPLA2 confirm 40.8*.
COc1cc(OC)c2c(c1)OC(c1ccc(OC)c(OC)c1)C(O)C2=O (stereo unspecified) was read as Fam108B inh 3.3, GSTO1 counter 6.9, LYPLA2 inh -2.6, PAD4 FP inh 0.5, PME-1 inh -2.5 and LYPLA1 inh -1.1.
Screening C=CCOc1ccc(C2C(C#N)=C(N)N(Nc3ccccc3)C3=C2C(=O)CCC3)cc1OC (stereo unspecified) returned Fam108B inh 2.9, GSTO1 counter -6.1, LYPLA2 inh 0.9, PAD4 FP inh -0.6, PME-1 inh -3.1 and LYPLA1 inh 2.9.
Screening Cc1ccc(C(=O)Nc2cccc(C(=O)NC3CCCCC3)c2)cc1 returned Fam108B inh -1.8, GSTO1 counter 8.0, LYPLA2 inh 30.1*, PAD4 FP inh 3.0, PME-1 inh 0.5, LYPLA1 inh -2.0 and LYPLA2 confirm 30.9*.
For CO/N=C/c1ccc(N2CCN(C(=O)c3ccc(F)cc3)CC2)c([N+](=O)[O-])c1 the results were Fam108B inh -1.8, GSTO1 counter 2.1, LYPLA2 inh 48.0*, PAD4 FP inh -2.8, PME-1 inh 1.3, LYPLA1 inh 1.3 and LYPLA2 confirm 49.9*.
`COc1ccc(OC)c(-c2cc(C(=O)Nc3c(C)nn(Cc4ccccc4C)c3C)no2)c1` gave Fam108B inh -6.8, GSTO1 counter -3.5, LYPLA2 inh 63.7*, PAD4 FP inh -2.1, PME-1 inh -5.5, LYPLA1 inh 11.1, LYPLA2 confirm 54.6* and LYPLA2 gel ABPP 50.0*.
For Oc1ccc2ccccc2c1N=Nc1ccc(F)cc1 the results were Fam108B inh -22.4, GSTO1 counter -53.0, LYPLA2 inh 28.5*, PAD4 FP inh -2.6, PME-1 inh -69.3, LYPLA1 inh 5.3 and LYPLA2 confirm -122.7.
For O=C(O)C1Nc2c(O)cc(Cl)c([N+](=O)[O-])c2C2C=CCC12 (stereo unspecified) the results were Fam108B inh 79.2*, GSTO1 counter 57.2*, LYPLA2 inh 34.8*, PAD4 FP inh -4.4, PME-1 inh 11.3, LYPLA1 inh -13.6 and LYPLA2 confirm -2.2.
CCCCOc1ccc(C(=O)Oc2cc(C)[nH]c(=O)c2[N+](=O)[O-])cc1 was read as Fam108B inh -5.6, GSTO1 counter 0.3, LYPLA2 inh 5.9, PAD4 FP inh 1.8, PME-1 inh -1.7 and LYPLA1 inh 2.7.
For COc1cc(/C=N/NC(=O)CCn2nnc3ccccc32)ccc1O the results were Fam108B inh -0.4, GSTO1 counter -0.9, LYPLA2 inh 1.5, PAD4 FP inh -2.3, PME-1 inh 5.9 and LYPLA1 inh -2.9.
For COc1ccc(N2CCN(C(=O)CCN3C(=O)c4ccccc4S3(=O)=O)CC2)cc1 the results were Fam108B inh -2.7, GSTO1 counter 3.9, LYPLA2 inh 34.4*, PAD4 FP inh -2.0, PME-1 inh 2.9, LYPLA1 inh -0.6 and LYPLA2 confirm 34.0*.
Screening COc1ccc(N2CCN(C(=O)c3ccc(C(C)(C)C)cc3)CC2)cc1 returned Fam108B inh -0.6, GSTO1 counter 3.2, LYPLA2 inh 78.8*, PAD4 FP inh 2.0, PME-1 inh -1.6, LYPLA1 inh 5.6, LYPLA2 confirm 86.7* and LYPLA2 gel ABPP 86.0*.
